Experimental findings from PubChem BioAssay (NCATS) are described below.

Test [1] has as its target Rap guanine nucleotide exchange factor 3 (Homo sapiens) (UniProt O95398). The experiment in a line: Confirmatory qHTS for antagonist of cAMP-regulated guanine nucleotide exchange factor 3 (EPAC1) (AID 1645880). Further: nearly all actives have a fitted effect of over 55% in size. Further: potency means the concentration at half of the fitted maximal effect. In a few lines: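 Nucleotide exchange uses 100 nM EPAC1, 250 nM RAP1B-BODIPY-GDP and 50 uM GDP, with compounds in a concentration-titration series. After 5 min at room temperature, fluorescence (480 nm ex/540 nm em) is read every 5 min for 30 min. Data are normalized to control ATA and DMSO.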
In general terms: In qHTS, concentration-response curves come from the screen itself.

Test [2] has the same target. Kind of test: Confirmatory qHTS for agonist of cAMP-regulated guanine nucleotide exchange factor 3 (EPAC1) (AID 1645881). Further: nearly all actives have a fitted effect of over 75% in size. Further: potency means the concentration at half of the fitted maximal effect.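 On activation: EPAC1 catalysed release of BODIPY-GDP from Rap1B seen as fluorescence loss; 100% = effect of cAMP agonist control.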
Test [3] deals with Rap guanine nucleotide exchange factor 4 (Homo sapiens) (UniProt Q8WZA2). The experiment in a line: Confirmatory qHTS for agonist of cAMP-regulated guanine nucleotide exchange factor 4 (EPAC2) (AID 1645884).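 Further: nucleotide exchange releases bodipy-GDP from Rap1 and this lowers its fluorescence; nearly all actives have a fitted effect of over 65% in size.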 Further: potency means the concentration at half of the fitted maximal effect. On activation: on the % scale 0 is the no-effect control and ±100 the full control effect.
Chain of Rap guanine nucleotide exchange factor 4 (Homo sapiens) (Q8WZA2 whole entry, looked up): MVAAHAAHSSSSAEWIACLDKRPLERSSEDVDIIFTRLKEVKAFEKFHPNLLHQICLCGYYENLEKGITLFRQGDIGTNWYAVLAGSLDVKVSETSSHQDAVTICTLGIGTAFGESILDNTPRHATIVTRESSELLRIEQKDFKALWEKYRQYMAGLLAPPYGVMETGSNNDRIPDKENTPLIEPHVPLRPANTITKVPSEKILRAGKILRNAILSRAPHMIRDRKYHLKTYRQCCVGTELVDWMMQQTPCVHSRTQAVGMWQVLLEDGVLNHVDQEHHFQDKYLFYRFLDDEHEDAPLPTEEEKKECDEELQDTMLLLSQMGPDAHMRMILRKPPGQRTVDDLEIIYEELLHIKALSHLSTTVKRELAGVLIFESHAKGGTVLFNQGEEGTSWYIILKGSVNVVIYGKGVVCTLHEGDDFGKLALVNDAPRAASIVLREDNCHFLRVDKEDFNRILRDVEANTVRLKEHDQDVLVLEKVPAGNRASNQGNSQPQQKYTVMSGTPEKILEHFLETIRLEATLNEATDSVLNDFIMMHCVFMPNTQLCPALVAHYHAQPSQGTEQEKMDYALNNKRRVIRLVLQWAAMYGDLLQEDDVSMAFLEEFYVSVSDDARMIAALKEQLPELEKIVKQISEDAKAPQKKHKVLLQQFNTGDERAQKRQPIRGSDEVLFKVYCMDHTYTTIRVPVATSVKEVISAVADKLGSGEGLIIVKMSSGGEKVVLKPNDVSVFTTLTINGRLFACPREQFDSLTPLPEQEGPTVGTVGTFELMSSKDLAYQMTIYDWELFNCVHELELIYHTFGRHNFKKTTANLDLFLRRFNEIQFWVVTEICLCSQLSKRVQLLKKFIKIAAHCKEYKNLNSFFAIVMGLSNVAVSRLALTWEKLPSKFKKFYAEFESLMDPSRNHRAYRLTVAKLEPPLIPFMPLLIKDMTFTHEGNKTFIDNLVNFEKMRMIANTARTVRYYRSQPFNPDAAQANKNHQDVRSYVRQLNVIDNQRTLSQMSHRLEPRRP
The target is the same in test [4]. Kind of test: Confirmatory qHTS for antagonist of cAMP-regulated guanine nucleotide exchange factor 4 (EPAC2) (AID 1645885). Further: nearly all actives have a fitted effect of over 25% in size. Further: potency means the concentration at half of the fitted maximal effect. On activity change, negative = inhibition: on the % scale 0 is the no-effect control and ±100 the full control effect.
For test [5], the target named is Rap guanine nucleotide exchange factor 3 (Homo sapiens) (UniProt O95398). The experiment in a line: Counterscreen qHTS for antagonist of cAMP-regulated guanine nucleotide exchange factor 3 (EPAC1) (AID 1645888).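 Further: fluorescence loss as bound BODIPY-GDP is released from Rap1B; % of control where 0% means no effect.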 In short, it runs like this:
(§1)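 Measured: fluorescence of BODIPY-GDP bound to Rap1B, which falls as exchange proceeds. Conditions include 50 uM competing GDP, 5 and 30 min reads, and a later cAMP challenge for antagonist detection.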
A general note: The purpose of a counterscreen is to sort out artefacts and off-target activity.

Test [6] has the same target. Kind of test: Counterscreen qHTS for agonist of cAMP-regulated guanine nucleotide exchange factor 3 (EPAC1) (AID 1645889). Further: nearly all actives have a fitted effect of over 40% in size. Further: potency means the concentration at half of the fitted maximal effect. On activation: % of control where 0% means no effect. In a few lines:
as §1

Test [7] addresses Cytochrome P450 3A4 (Homo sapiens) (UniProt P08684). The experiment in a line: qHTS Assay for Inhibitors and Substrates of Cytochrome P450 3A4 (AID 884). Further: series mostly up to about 57 µM; on the % scale 0 is the no-effect control and ±100 the full control effect; nearly all actives have a fitted effect of over 50% in size. In short, it runs like this: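 20 nM human CYP3A4 with 25 uM Luciferin-PPXE (at KM) in 200 mM KPO4, preincubated 10 min with compound; NADPH regeneration started a 60 min RT reaction. Luciferin detected by luminescence, normalized to 57 uM ketoconazole as full inhibition.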

Test [8] addresses DNA dC->dU-editing enzyme APOBEC-3G (Homo sapiens) (UniProt Q9HC16). The experiment in a line: qHTS for inhibitors of Vif-A3G interactions: Validation (AID 588379). Further: 0% is about no effect. In short, it runs like this: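 HeLa cells stably expressing Vif and A3G-eYFP, 700 cells/well, incubated overnight at 37 deg C, then exposed to compound overnight at 37 deg C. Inhibition of Vif-mediated degradation read as increased yellow fluorescence (Ex 488/Em 500-530) by laser-scanning cytometry.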

Test [9] in a line: qHTS for Inhibitors of the vitamin D receptor (VDR): Hit Validation using a Texas Red Assay (AID 602201). Further: potency means the concentration at half of the fitted maximal effect. In a few lines:
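Fluorescence polarization (Ex 595/Em 615 nm) of Texas Red (7 nM) with 1.5 uM VDR-LBD and LG19078 (final concentrations). Compounds were incubated for 2 hours at room temperature.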

Test [10] deals with Cytochrome P450 3A4 (Homo sapiens) (UniProt P08684). The experiment in a line: qHTS Assay for Activators of Cytochrome P450 3A4 (AID 885). Further: nearly all actives have a fitted effect of over 65% in size. In short, it runs like this: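 Human CYP3A4 (20 nM) with Luciferin-PPXE at 25 uM (its KM) in 200 mM KPO4; 10 min compound preincubation, then NADPH regeneration and 60 min reaction at RT. Luciferin read by luminescence; normalized to 57 uM ketoconazole full inhibition.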
Chain of Cytochrome P450 3A4 (Homo sapiens) (P08684 whole entry, looked up): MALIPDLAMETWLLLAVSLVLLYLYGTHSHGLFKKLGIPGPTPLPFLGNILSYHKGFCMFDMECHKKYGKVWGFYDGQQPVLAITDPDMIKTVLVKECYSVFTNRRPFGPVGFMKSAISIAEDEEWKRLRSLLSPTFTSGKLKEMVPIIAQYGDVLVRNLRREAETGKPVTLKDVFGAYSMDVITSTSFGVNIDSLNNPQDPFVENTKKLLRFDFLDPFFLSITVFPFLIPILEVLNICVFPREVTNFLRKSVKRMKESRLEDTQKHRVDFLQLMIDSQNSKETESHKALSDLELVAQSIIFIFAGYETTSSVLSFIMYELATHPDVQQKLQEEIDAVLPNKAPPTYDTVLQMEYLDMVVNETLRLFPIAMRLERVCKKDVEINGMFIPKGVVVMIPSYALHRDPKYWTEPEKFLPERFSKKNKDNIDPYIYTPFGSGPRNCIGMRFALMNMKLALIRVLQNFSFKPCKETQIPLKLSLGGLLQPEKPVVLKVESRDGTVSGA

Test [11] can be described thus: Confirmation and Secondary Assay for Modulators of Hemoglobin Beta Chain Splicing at IVS2 654 locus (AID 910).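 Further: per-well total GFP intensity by laser scanning cytometry after 2-day treatment; % of control where 0% means no effect.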 In a few lines:
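HeLa cells stably carrying EGFP interrupted by mutant beta-globin IVS2-654 intron (CMV-driven) were treated with compound for 2 days at 37C; corrected splicing was scored as total peak GFP intensity per well (488 nm excitation, 500-520 nm emission).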

Test [12] in a line: Confirmation and Secondary Assay for Modulators of Hemoglobin Beta Chain Splicing at IVS2 705 locus (AID 930).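 Further: HeLa cells stably expressing the EGFP-705 splicing reporter; GFP fluorescence per well restored by corrected splicing of the IVS2-705 intron in EGFP; series mostly up to about 46 µM; % of control where 0% means no effect.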 In short, it runs like this:
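First, HeLa EGFP-705 cells are seeded at 500/well in Optimem with 2% FCS and left overnight. Next, compound or DMSO is added for 2 days. Finally wells are laser-scanned and total peak GFP intensity scored.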

In test [13] the target is Ubiquitin carboxyl-terminal hydrolase 1 (Homo sapiens) (UniProt O94782). The experiment in a line: Inhibitors of USP1/UAF1: Pilot qHTS (AID 504865). Further: potency means the concentration at half of the fitted maximal effect; nearly all actives have a fitted effect of over 35% in size. In short, it runs like this: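 Kinetic fluorescence assay: 1nM USP1/UAF1, 15 min compound preincubation, then 150nM Ub-Rho; 480/540 nm.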
Chain of Ubiquitin carboxyl-terminal hydrolase 1 (Homo sapiens) (O94782 whole entry, looked up): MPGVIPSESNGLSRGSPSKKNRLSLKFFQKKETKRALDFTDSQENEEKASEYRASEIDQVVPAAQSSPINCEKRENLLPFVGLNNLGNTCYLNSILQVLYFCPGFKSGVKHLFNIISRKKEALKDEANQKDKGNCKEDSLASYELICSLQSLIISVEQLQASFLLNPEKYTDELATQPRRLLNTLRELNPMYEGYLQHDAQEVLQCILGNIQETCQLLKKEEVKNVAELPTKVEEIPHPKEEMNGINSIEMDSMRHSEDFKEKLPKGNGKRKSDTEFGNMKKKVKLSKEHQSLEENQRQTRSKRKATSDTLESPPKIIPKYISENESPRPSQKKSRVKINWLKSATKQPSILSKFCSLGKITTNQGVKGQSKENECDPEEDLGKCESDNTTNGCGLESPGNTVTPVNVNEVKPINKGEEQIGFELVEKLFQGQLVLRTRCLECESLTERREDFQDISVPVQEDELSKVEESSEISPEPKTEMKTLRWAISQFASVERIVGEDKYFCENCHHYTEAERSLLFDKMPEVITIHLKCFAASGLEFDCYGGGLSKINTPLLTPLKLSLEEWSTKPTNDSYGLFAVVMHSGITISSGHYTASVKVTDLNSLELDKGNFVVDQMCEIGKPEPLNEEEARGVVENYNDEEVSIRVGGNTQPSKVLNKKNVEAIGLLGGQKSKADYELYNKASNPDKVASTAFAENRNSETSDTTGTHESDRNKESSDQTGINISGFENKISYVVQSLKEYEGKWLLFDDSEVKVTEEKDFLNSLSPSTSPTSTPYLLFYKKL
Test [14] addresses Glutathione peroxidase 1 (Homo sapiens) (UniProt P07203). The experiment in a line: Primary qHTS Assay for Inhibitors of Recombinant Selenoprotein Glutathione Peroxidase 1 (GPX1) (AID 1845191). Further: on the % scale 0 is the no-effect control and ±100 the full control effect; nearly all actives have a fitted effect of over 65% in size. In a few lines:
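Recombinant GPX1 (10 nM final) was preincubated with compound for 30 min at room temperature, then reacted with 1 mM GSH, 0.5 mM CHP, 0.5 mM NADPH and 100 nM glutathione reductase; NADPH fluorescence (340/450 nm) was read at 0 and 15 min.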

Test [15] concerns the target Tumor susceptibility gene 101 protein (Homo sapiens) (UniProt Q99816). Kind of test: qHTS Assay for Iinhibitors of HIV-1 Budding by Blocking the Interaction of PTAP/TSG101: Hit Validation (AID 651600). Further: potency means the concentration at half of the fitted maximal effect; nearly all actives have a fitted effect of over 70% in size. In a few lines: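 Displacement of a FITC-labeled PTAP-motif peptide (50 nM) from the Tsg101 binding domain (10 uM) was monitored by fluorescence polarization after a 20 min room-temperature incubation.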

Values without a mark were called inactive. Results filed as inconclusive are left out. Calls of active or inactive are those of the source. The call rests on the fitted dose curve; in most records, active means well fitted curve in the direction sought with a large enough effect; inconclusive means small, poorly fitted or top-dose-only effect, or another doubt; inactive means no such curve, though single readings can be large; an effect the other way counts as inactive or inconclusive.

Chain of Rap guanine nucleotide exchange factor 3 (Homo sapiens) (O95398 whole entry, looked up): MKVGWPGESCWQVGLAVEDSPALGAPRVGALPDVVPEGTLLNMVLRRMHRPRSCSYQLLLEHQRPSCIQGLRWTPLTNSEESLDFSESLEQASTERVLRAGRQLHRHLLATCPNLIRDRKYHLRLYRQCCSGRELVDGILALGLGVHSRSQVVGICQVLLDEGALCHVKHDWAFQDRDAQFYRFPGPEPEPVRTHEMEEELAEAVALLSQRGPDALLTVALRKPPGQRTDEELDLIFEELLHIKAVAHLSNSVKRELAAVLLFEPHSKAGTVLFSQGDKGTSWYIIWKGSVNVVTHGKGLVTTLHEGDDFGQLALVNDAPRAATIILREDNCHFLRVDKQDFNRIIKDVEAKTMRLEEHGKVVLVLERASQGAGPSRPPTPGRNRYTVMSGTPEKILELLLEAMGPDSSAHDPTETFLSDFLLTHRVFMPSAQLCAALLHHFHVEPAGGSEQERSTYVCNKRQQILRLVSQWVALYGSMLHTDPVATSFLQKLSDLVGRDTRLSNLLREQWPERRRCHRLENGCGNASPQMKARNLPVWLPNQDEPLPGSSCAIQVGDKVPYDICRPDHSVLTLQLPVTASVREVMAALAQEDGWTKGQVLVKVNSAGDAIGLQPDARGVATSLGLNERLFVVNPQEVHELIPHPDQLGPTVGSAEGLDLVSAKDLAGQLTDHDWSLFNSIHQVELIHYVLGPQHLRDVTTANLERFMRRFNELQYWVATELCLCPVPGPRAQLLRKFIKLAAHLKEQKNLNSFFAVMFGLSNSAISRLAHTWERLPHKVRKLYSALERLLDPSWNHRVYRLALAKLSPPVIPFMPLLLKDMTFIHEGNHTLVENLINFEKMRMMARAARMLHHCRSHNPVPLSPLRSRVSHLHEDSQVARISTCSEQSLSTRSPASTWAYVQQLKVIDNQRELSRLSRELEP
Chain of Glutathione peroxidase 1 (Homo sapiens) (P07203 whole entry, looked up): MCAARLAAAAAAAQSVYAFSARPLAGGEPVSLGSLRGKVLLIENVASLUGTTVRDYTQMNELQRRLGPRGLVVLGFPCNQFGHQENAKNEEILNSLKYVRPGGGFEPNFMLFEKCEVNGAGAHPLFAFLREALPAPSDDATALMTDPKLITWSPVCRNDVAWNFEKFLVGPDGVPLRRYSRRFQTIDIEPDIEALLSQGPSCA
Chain of DNA dC->dU-editing enzyme APOBEC-3G (Homo sapiens) (Q9HC16 whole entry, looked up): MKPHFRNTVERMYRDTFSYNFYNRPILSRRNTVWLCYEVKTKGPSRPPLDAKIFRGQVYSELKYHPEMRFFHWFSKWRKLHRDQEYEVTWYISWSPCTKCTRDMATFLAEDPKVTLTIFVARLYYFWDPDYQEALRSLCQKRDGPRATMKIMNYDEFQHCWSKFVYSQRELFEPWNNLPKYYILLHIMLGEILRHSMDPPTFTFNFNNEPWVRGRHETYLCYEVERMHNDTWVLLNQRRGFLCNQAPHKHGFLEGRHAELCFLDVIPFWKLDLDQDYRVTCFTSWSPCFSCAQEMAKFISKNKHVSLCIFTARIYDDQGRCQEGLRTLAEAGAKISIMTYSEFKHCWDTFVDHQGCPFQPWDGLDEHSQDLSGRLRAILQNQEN
Chain of Tumor susceptibility gene 101 protein (Homo sapiens) (Q99816 whole entry, looked up, the tested form may be a part): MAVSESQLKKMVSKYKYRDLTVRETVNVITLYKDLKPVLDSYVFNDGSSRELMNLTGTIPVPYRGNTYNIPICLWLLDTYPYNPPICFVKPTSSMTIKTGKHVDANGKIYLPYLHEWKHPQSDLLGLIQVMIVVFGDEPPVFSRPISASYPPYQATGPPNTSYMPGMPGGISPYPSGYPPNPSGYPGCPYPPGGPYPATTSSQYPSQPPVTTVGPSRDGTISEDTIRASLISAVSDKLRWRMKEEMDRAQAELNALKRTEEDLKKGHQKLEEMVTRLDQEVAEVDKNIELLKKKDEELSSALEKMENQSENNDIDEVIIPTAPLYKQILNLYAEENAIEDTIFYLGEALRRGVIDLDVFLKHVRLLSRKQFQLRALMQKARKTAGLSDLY

For `CCN1/C(=C/C=C/C2=[N+](CC)c3ccccc3C2(C)C)C(C)(C)c2ccccc21`, the Potency entry in [1] and in [4] was “inactive” in each case. Moreover, the Potency in [2] is 56.2 µM (active); in [3], 100 µM (active); in test [6], 10 µM (active). In addition, the outcome in [5] was inactive.
Take `O=[N+]([O-])c1ccc(CN2CC=C(c3ccccc3)CC2)cc1`: the Potency result in test [1] and in [2] was “inactive” each time. Further, the activation is 0% [at 17.1 µM, percent relative to cAMP agonist control] in test [3] and 8.24% [at 30.8 µM] in test [6]. In addition, the activity change, negative = inhibition in [4] is 0.463% [at 12.7 µM].
Regarding `CN1CC[C@@]2(C)c3cc(O)ccc3N(C)[C@@H]12`, the Potency result in test [7], in [1], in [2], in test [3] and in test [4] was “inactive” throughout. Further, the outcome in test [8] and in test [5] was inactive. The Potency in [6] is 5.62 µM (active).
For the compound `CC1=C(O)C(=O)C=C2C1=CC=C1C2(C)CCC2(C)C3CC(C)(C(=O)O)CCC3(C)CCC12C` (centres undefined), the figures for the Potency in test [1] and in test [4] were 33.8 µM (active) and 0.953 µM (active), respectively. In addition, the Potency entry in [2], in test [3] and in [6] was “inactive” throughout. The compound was classed as inactive in test [5].
Turning to `Cc1cc(/C=C2/C(=O)NC(=O)N(Cc3ccco3)C2=O)c(C)n1-c1ccccc1O`, the Potency was 44.7 µM (active) in test [1] and 0.19 µM (active) in test [4]. The Potency result in test [2] was “inactive”. Moreover, the activation in test [3] was 11.8% [at 17.1 µM, percent relative to cAMP agonist control]; in [6], 17.9% [at 30.8 µM]. For the same compound, the activity change, negative = inhibition in test [5] is -13.1% [at 30.8 µM].
As for `CCOC(=O)C1CCCN(c2ccc([N+](=O)[O-])c3nonc23)C1` (centres undefined), the Potency entry in [1] and in test [4] was “inactive” each time. Further, the figures for the Potency in [2], in test [3] and in test [6] were 112 µM (active), 100 µM (active) and 39.8 µM (active), respectively.
For `COc1ccc(N2C(=O)NC(=O)/C(=C/c3ccc([N+](=O)[O-])s3)C2=O)cc1`, the Potency in test [1] is 33.8 µM (active). In addition, the Potency entry in test [2], in test [3], in test [4] and in test [6] was “inactive” throughout. For the same compound, in [5], the result was inactive.
For the compound `O=C(c1cc(Cl)cc(Cl)c1)N1Cc2ccccc2-n2nncc2C1`, the Potency result in test [1] and in test [2] was “inactive” in each case. The activation is -5.36% [at 17.1 µM, percent relative to cAMP agonist control] in test [3] and 5.77% [at 30.8 µM] in test [6]. Besides, the activity change, negative = inhibition in [4] was -20.5% [at 12.7 µM]; in test [5], 29.2% [at 30.8 µM].
For the compound `CCOC(=O)[C@]12Cc3ccccc3[C@H]1N(Cc1ccccc1)C(=O)c1cc(OC)ccc12`, the Potency entry in test [1] and in test [2] was “inactive” throughout. Moreover, the activation in test [3] is -5.98% [at 17.1 µM, percent relative to cAMP agonist control]; in [6] it was 20.9% [at 30.8 µM]. In addition, in [5], the activity change, negative = inhibition was 2.15% [at 30.8 µM].
Turning to `CCCCNC(=O)c1c(N)n(CCCOC)c2nc3ccccc3nc12`, the Potency in test [1] was 84.9 µM (active). Further, the Potency result in test [2] and in test [3] was “inactive” throughout. For the same compound, the call in test [5] was inactive.
Turning to `CC(C)N1C(=O)/C(=C/C=C/c2ccco2)C(=O)N(Cc2ccco2)C1=O`, in [1], the Potency entry was “inactive”. Also, the activation in test [3] was 13% [at 17.1 µM, percent relative to cAMP agonist control]. Further, the values for the activity change, negative = inhibition in test [4] and in test [5] were 22.6% [at 12.7 µM] and 52.4% [at 30.8 µM], respectively.
For the compound `Cc1ccccc1N1C(=O)NC(=O)/C(=C\c2ccc3c(c2)CCCN3Cc2ccccc2)C1=O`, the Potency is 28.2 µM (active) in test [9] and 16.9 µM (active) in test [1]. Besides, the Potency result in test [2] and in test [3] was “inactive” throughout. The result in [5] was inactive.
As for `COc1cccc(N2C(=O)NC(=O)/C(=C\c3cn(C)c4ccccc34)C2=O)c1`, the Potency result in [1] and in test [4] was “inactive” throughout. Also, the Potency in [3] is 100 µM (active). Also, the compound was classed as inactive in test [5].
Regarding `O=C1CN=C(c2ccccc2)c2cc(Cl)ccc2N1Cc1ccc(Cl)cc1`, the Potency entry in [1] and in test [3] was “inactive” throughout. Further, the activity change, negative = inhibition in test [4] is 1.14% [at 12.7 µM]. For the same compound, in test [5], the result was inactive.
Turning to `CCOC(=O)c1cc(CC)sc1/N=C/C1C(=O)NC(=S)NC1=O`, the Potency entry in [1] was “inactive”. Moreover, the results for the activity change, negative = inhibition in test [4] and in [5] were -21.4% [at 12.7 µM] and -8.68% [at 30.8 µM], respectively.
For `Cc1ccc(-n2c(O)c(/C=C/C=Nc3ccccc3)c(=O)[nH]c2=O)cc1`, the Potency result in test [1], in test [2] and in test [3] was “inactive” throughout. In addition, in [5], the call was inactive. Besides, the Potency in test [6] was 44.7 µM (active).
With `CC(C)CCn1c(=O)c(C(=O)Nc2ccccc2S(N)(=O)=O)c(O)c2ccccc21`, the Potency in test [1] was 75.7 µM (active). The Potency entry in test [2], in test [3] and in [6] was “inactive” throughout. Further, the result in test [5] was inactive.
Take `Cc1cccc(CN2C(=O)CN=C(c3ccccc3)c3ccccc32)c1`: the Potency result in test [1] and in test [3] was “inactive” in each case. For the same compound, the activity change, negative = inhibition in test [4] is 15.3% [at 12.7 µM]. Besides, the compound was classed as inactive in test [5].
As to `CC(C)=CCCC1(C)C=Cc2c(O)c3c(c(CC=C(C)C)c2O1)OC12C(=CC4CC1C(C)(C)OC2(C/C=C(/C)C(=O)O)C4=O)C3=O` (centres undefined), the Potency result in test [10], in [11], in test [12], in [2], in [3] and in [14] was “inactive” throughout. Besides, the values for the Potency in test [13] and in [1] were 20 µM (active) and 19.8 µM (active), respectively.
Regarding `COC1C(OC(=O)c2ccc(C)[nH]2)C(O)C(Oc2ccc3c(O)c(NC(=O)c4ccc(O)c(CC=C(C)C)c4)c(=O)oc3c2Cl)OC1(C)C` (centres undefined), in test [1], the Potency is 30.1 µM (active). In addition, the Potency entry in [2], in test [3] and in test [6] was “inactive” throughout.
Consider `Nc1ccc2nonc2c1[N+](=O)[O-]`, for which the Potency in test [15] was 14.6 µM (active); in [3], 112 µM (active); in [4] it was 47.8 µM (active); in test [6], 63.1 µM (active). Moreover, the Potency result in test [1] is “inactive”. Also, the compound was classed as inactive in test [5].
